Akt phos inh – blocks phosphorylation of Akt; AID 651550; Neuro2A IGF-stimulated pAkt S473 HTRF, 20 min; hits give low values; actives 0.32% (n = 360,000); activity change, % for hits at 50 µM; in the data active = activity change below about -80%; inconclusive = mostly about -51% to -80%
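Neuro2A cells in DMEM with 0.5% FBS, overnight at 37 deg C, given compound at single 50 µM final, then IGF (6 nM final) for 20 min at 37 deg C. Lysed; phospho-Akt Ser473 by HTRF after 24 h, 665/615 ratio.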
TDP-43 yeast inh – TDP-43 toxicity inhibition in yeast | AID 652104 | actives 1.8% (n = 410,000) | Potency, µM (titrated, usually from 46.1 µM), most hits filed as activators | TDP-43 expressing yeast growth rescue, BacTiter-Glo, 24 h; also: nearly all actives have a fitted effect of over 50% in size
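Yeast cells expressing TDP-43 under galactose induction are exposed to compounds for 24 hr at 30 deg C. BacTiter-Glo luminescence measures growth, so protective compounds score as activators.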
aSyn yeast inh – inhibitors of alpha-synuclein toxicity in yeast; Yeast expressing alpha-synuclein, growth rescue, BacTiter-Glo, 24 h; Potency, µM (highest dose often 46.1 µM), usual class: activators; actives 0.14% (n = 370,000); AID 652106; also: nearly all actives have a fitted effect of over 65% in size
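Screening used galactose-induced yeast with toxic alpha-synuclein levels, exposed to compound for 24 hr at 30 deg C. Cell growth, read with BacTiter-Glo luminescence, gave the measured signal.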
FUS yeast rescue – rescues growth of FUS-expressing yeast; actives 0.24% (n = 390,000); Potency, µM (series often up to 76.6 µM), most hits filed as activators; S. cerevisiae FUS-expressing, growth rescue, OD600, 24 h; also: nearly all actives have a fitted effect of over 55% in size
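Read-out: OD at 600 nm after 24hr at 30C, reporting rescue of FUS-induced yeast toxicity. Cells at OD 0.005 in galactose (2%) minimal medium; compounds tested in a dilution series; CP55940 titration from 92uM final as control.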
Abeta yeast res – restores growth of yeast expressing A-beta42 peptide; yeast expressing A-beta42, growth rescue, OD600, 48 h; response scale: 0% DMSO, 100% iron-clioquinol control; Potency, µM (top dose mostly 46.1 µM), most hits filed as activators; actives 0.063% (n = 410,000); AID 1347071; also: nearly all actives have a fitted effect of over 55% in size
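Yeast A-beta toxicity model in growth medium with pinned compounds, 48 h at 30 C; growth read as absorbance at 600 nm. Normalized to FeCl3/clioquinol equimolar mix (positive) and DMSO (negative).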
Hits are given with their value. The list is not random: actives were taken first. Their share in the collection is about 2.3%. Unless noted, calls follow the shape of the dose curve; as a rule, active = well fitted curve in the direction sought with a large enough effect; inconclusive = small, poorly fitted or top-dose-only effect, or another doubt; inactive = no such curve, though single readings can be large; an effect the other way counts as inactive or inconclusive.

What do the screens show for `CC(C)C(=O)OCC(=O)Nc1ccc(N=Nc2ccccc2)cc1`?
Akt phos inh: inactive; TDP-43 yeast inh: inconclusive; aSyn yeast inh: inactive; Abeta yeast res: inactive

Results for O=C(NCCCc1ccccc1)[C@H](Cc1c[nH]c2ccccc12)NC1(C(=O)NCCc2c[nH]c3ccccc23)CCOCC1 ?
FUS yeast rescue: 22µM

Results for N/C(=N\OC(=O)c1ccc2ccccc2c1)c1ccc(Br)cc1 ?
Akt phos inh: inactive; TDP-43 yeast inh: inactive; aSyn yeast inh: inactive; FUS yeast rescue: inactive; Abeta yeast res: inactive

How did Cc1cc(C)c2nc(NNC(=O)c3ccc(S(=O)(=O)N4CC(C)CC(C)C4)cc3)sc2c1 (centres undefined) do in these assays?
Akt phos inh: inactive; TDP-43 yeast inh: 5µM; aSyn yeast inh: inactive; FUS yeast rescue: inactive; Abeta yeast res: inactive

How did Cc1cccc(/C(N)=N/OC(=O)c2ccncc2)c1 do in these assays?
Akt phos inh: inactive; TDP-43 yeast inh: inconclusive; aSyn yeast inh: inactive; FUS yeast rescue: inactive; Abeta yeast res: inactive

What do the screens show for `Cn1nc(-c2ccccc2F)c2cc(C(=O)Nc3ccc4c(c3)OCCO4)sc21`?
Akt phos inh: inactive; TDP-43 yeast inh: 16µM; aSyn yeast inh: inactive; FUS yeast rescue: inactive; Abeta yeast res: inactive

How did Cc1nc2sc(C)c(C)n2c(=O)c1S(=O)(=O)N1CCN(c2ccccc2F)CC1 do in these assays?
TDP-43 yeast inh: inactive; FUS yeast rescue: inactive; Abeta yeast res: inactive

How did N#Cc1c(N2CCSCC2)nsc1-c1ccccc1Cl do in these assays?
Akt phos inh: inactive; TDP-43 yeast inh: 10µM; aSyn yeast inh: inactive; FUS yeast rescue: inactive; Abeta yeast res: inactive

Results for c1ccc(CC2CCN(c3ncnc4sccc34)CC2)cc1 ?
Akt phos inh: inactive; TDP-43 yeast inh: 13µM; aSyn yeast inh: inactive; FUS yeast rescue: inactive; Abeta yeast res: inactive

How did CC(C)CCNc1nc(Nc2ccccc2)c2cnn(C)c2n1 do in these assays?
TDP-43 yeast inh: 18µM; FUS yeast rescue: inconclusive; Abeta yeast res: inactive

How did COCCNc1cc(N)c([N+](=O)[O-])cc1[N+](=O)[O-] do in these assays?
Akt phos inh: inactive; TDP-43 yeast inh: 11.2µM; aSyn yeast inh: inactive; FUS yeast rescue: inactive; Abeta yeast res: inactive

Results for Cc1ccc(S(=O)(=O)N2CCN(C(=O)CSc3nc4ccccc4c(=O)[nH]3)CC2)cc1 ?
Akt phos inh: -95%; TDP-43 yeast inh: inactive; aSyn yeast inh: inactive; FUS yeast rescue: inactive; Abeta yeast res: inactive

Results for C/C(=N\NC(=O)c1ccc(F)cc1)c1cccc(NC(=O)c2cccc(F)c2)c1 ?
Akt phos inh: inactive; TDP-43 yeast inh: inactive; aSyn yeast inh: inactive; FUS yeast rescue: inactive; Abeta yeast res: inactive

Results for Cc1ccccc1NC(=O)CSc1nc2c(oc3ccccc32)c(=O)n1-c1ccccc1F ?
TDP-43 yeast inh: inactive; FUS yeast rescue: inactive; Abeta yeast res: inactive

Results for O=C(/C=C/c1ccc2c(c1)OCO2)c1ccc(O)cc1O ?
Akt phos inh: inactive; TDP-43 yeast inh: 8.91µM; aSyn yeast inh: inactive; FUS yeast rescue: inactive; Abeta yeast res: inactive

What do the screens show for `Cc1ccc2c(c1)c(=O)c(C(=O)c1ccccc1)cn2Cc1ccccc1F`?
TDP-43 yeast inh: inconclusive; FUS yeast rescue: inactive; Abeta yeast res: inactive

Results for Cc1cc(C)c2nc(NNC(=O)c3cc(-c4cccs4)nc4ccccc34)sc2c1 ?
Akt phos inh: inactive; TDP-43 yeast inh: inconclusive; aSyn yeast inh: inactive; FUS yeast rescue: inactive; Abeta yeast res: inconclusive

What do the screens show for `O/N=C1\CCCc2ccc3ccccc3c21`?
Akt phos inh: inactive; TDP-43 yeast inh: 11.2µM; aSyn yeast inh: inactive; FUS yeast rescue: inactive; Abeta yeast res: inactive

What do the screens show for `CCOc1ccc(C(=O)NCCc2sc(-c3ccc(OC)c(OC)c3)nc2C)cc1`?
TDP-43 yeast inh: 16µM; aSyn yeast inh: inactive; FUS yeast rescue: inactive; Abeta yeast res: inactive

What do the screens show for `Oc1ccc(Cl)cc1Nc1nc2ccccc2n2cnnc12`?
TDP-43 yeast inh: inactive; FUS yeast rescue: inactive; Abeta yeast res: inactive

Results for CCOc1cc(-c2noc(N)c2C(=O)OC)cc(OCC)c1OCC ?
Akt phos inh: inactive; TDP-43 yeast inh: inactive; aSyn yeast inh: inactive; Abeta yeast res: inactive

What do the screens show for `CCNC(=S)N/N=C(\C)c1ccc(Cl)s1`?
Akt phos inh: inactive; TDP-43 yeast inh: inconclusive; aSyn yeast inh: inactive; Abeta yeast res: inactive

How did CCN(CC)C(=O)c1sc2c(c1C)c(=O)n(-c1ccc(OC)cc1OC)c(=O)n2CC(=O)c1ccc(Cl)cc1 do in these assays?
TDP-43 yeast inh: inactive; FUS yeast rescue: 20µM; Abeta yeast res: inactive
